Test results from PubChem BioAssay.
Active and inactive are the calls of the source.

What was measured:
[1] = test system: Human papillomavirus type 1a protein E7 (residues 44-93); assay: HPV1a E7 fragment binders on microarrays, primary screen, biochemical, small-molecule microarray, residues 44-93, 635 nm fluorescence (AID 1108); details: small-molecule microarray binding, fluorescence 635 nm; higher = more signal;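 also: E7 fragment applied at 1 µg/mL in TBST for 1 h at 4 C; score combines spot fluorescence with its signal to noise ratio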
[2] = modulators of HCV replicon luciferase signal, primary screen, HCV replication inhibitor project, Huh7 cells, luciferase reporter (AID 1109); details: 48 h, higher = more signal;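 also: huh7 hepatoma cells harbouring a luciferase neomycin HCV replicon reporter; luciferase luminescence as measure of HCV replicon replication; test concentration not given here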
[3] = target: Left-right determination factor 2 (Homo sapiens) (UniProt O00292); assay: LEFTY2 binders on small-molecule microarrays, primary screen, biochemical, small-molecule microarray, 635 nm fluorescence scan (AID 1110); details: LEFTY2 binding, higher = more signal
[4] = target: Calmodulin-1 (Homo sapiens) (UniProt P0DP23); assay: CALM1 binders on microarrays, EGTA buffer, profiling panel, biochemical, small-molecule microarray, Cy5-labelled CALM1 (AID 1111); details: Cy5-CALM1 binding fluorescence, higher = more signal;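 also: labelled calmodulin applied in Tris saline Tween buffer holding calcium plus EGTA and DTT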
[5] = target: Calmodulin-1 (Homo sapiens) (UniProt P0DP23); assay: calcium-bound CALM1 binders on microarrays, profiling panel, artefact control for SMM control-protein annotation, biochemical, small-molecule microarray, Cy5-labelled CALM1, plus calcium (AID 1112); details: Cy5-CALM1 binding fluorescence, higher = more signal;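 also: score merges spot fluorescence with signal to noise from triplicate slides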
[6] = small-molecule microarray binders of probe aWnt5a, primary screen, biochemical, biotinylated probe, 635/667 nm fluorescence (AID 1113); details: higher = more signal;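 also: score merges 667 nm fluorescence intensity with signal-to-noise per printed feature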
[7] = small-molecule microarray binders of probe aShh, primary screen, biochemical, biotinylated probe, 635/667 nm fluorescence (AID 1114); details: higher = more signal;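 also: probe is biotin-labelled aShh protein from a stem cell growth factor screen; measures binding of labelled protein to compounds printed on the slide; score merges feature fluorescence at 667 nm with signal-to-noise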
[8] = small-molecule microarray binders of probe aNog, primary screen, biochemical, biotinylated probe, 635/667 nm fluorescence (AID 1115); details: higher = more signal;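 also: probe is biotinylated aNog protein used at 0.15 µg/mL for 1 h at 4 C; z-score combines 667 nm fluorescence of each spot with its signal to noise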
[9] = target: Torsin-1A-interacting protein 1 (Homo sapiens) (UniProt Q5JTV8); assay: LAP1 binders from COS7 cell lysate, primary screen, small-molecule microarray, 635/667 nm fluorescence (AID 1116); details: COS7-hLAP1 lysate binding, 635 nm fluorescence, higher = more signal
[10] = target: Alpha-bungarotoxin (Bungarus multicinctus) (UniProt P60615); assay: alpha-bungarotoxin binders on microarray, profiling panel, artefact control for SMM control protein annotation, biochemical, small-molecule microarray, Alexa647 label, 635/667 nm fluorescence (AID 1117); details: alpha-BTX-A647 binding fluorescence, higher = more signal
[11] = target: Albumin (Bos taurus) (UniProt P02769); assay: bovine serum albumin binders on microarray, profiling panel, artefact control for SMM control protein annotation, biochemical, small-molecule microarray, Alexa647 label, 635/667 nm fluorescence (AID 1118); details: BSA-A647 binding, fluorescence 635 nm, higher = more signal;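 also: score merges 667 nm emission intensity and signal-to-noise per printed compound spot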
[12] = small-molecule microarray binders of probe aXIP, primary screen, biochemical, NeuroSMM set, 635/667 nm fluorescence (AID 1119); details: higher = more signal, called active from +8 up or from −8 down;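 also: probe is the protein aXip251-270 applied at 1 µg/mL to compound-printed slides; binding of probe to printed compounds measured as 667 nm fluorescence plus signal to noise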
[13] = small-molecule binders of probe aNOTCH3, primary screen, biochemical, small-molecule microarray, 635/667 nm fluorescence (AID 1120); details: higher = more signal;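 also: probe is a biotin-tagged antibody raised against NOTCH3 rather than NOTCH3 protein; score merges spot fluorescence near 667 nm with spot signal to noise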
[14] = small-molecule binders of probe aNOTCH2, primary screen, biochemical, small-molecule microarray, 635/667 nm fluorescence (AID 1121); details: higher = more signal;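 also: score merges feature fluorescence read at 667 nm with its signal to noise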
[15] = target: Carbonic anhydrase 2 (Homo sapiens) (UniProt P00918); assay: CAII small-molecule binders, profiling panel, biochemical, small-molecule microarray, Alexa647-labelled CAII (AID 1122); details: CAII-A647 binding fluorescence, higher = more signal
[16] = COS7 lysate on small-molecule microarray, probe aHis, 635 nm (AID 1123); details: COS7 cell lysate, fluorescence, higher = more signal;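 also: z-score combines 667nm fluorescence intensity with signal-to-noise per printed compound spot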
[17] = compound binding in COS7 lysate, probe aLAP1, primary screen, cell lysate, small-molecule microarray (AID 1124); details: probe aLAP1, fluorescence, higher = more signal;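 also: lysate comes from COS7 cells expressing LAP1 and is applied at 0.3 µg/mL; score merges spot fluorescence near 667 nm with signal-to-noise over triplicate slides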
[18] = test system: Sam68 (KHDRBS1); assay: Sam68 small-molecule binders, primary screen, biochemical, small-molecule microarray, 635 nm fluorescence (AID 1125); details: small-molecule microarray binding, higher = more signal;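 also: score merges 667 nm channel intensity with signal to noise over triplicate slides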
[19] = test system: Chordin-like protein 2 (CHRDL2); assay: CHRDL2 small-molecule binders, primary screen, biochemical, small-molecule microarray, 635 nm fluorescence (AID 1126); details: small-molecule microarray binding, fluorescence 635 nm; higher = more signal;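 also: printed compound slides probed with Chrdl2 protein at 4 µg/mL for 1 h at 4 C; score merges 667 nm emission intensity with signal to noise over three replicate slides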
[20] = target: Concanavalin-A (Canavalia ensiformis) (UniProt P02866); assay: ConA small-molecule binders, primary screen, artefact control for SMM control protein annotation, biochemical, small-molecule microarray, Alexa647 label, 635 nm (AID 1127); details: ConA-A647 binding fluorescence, higher = more signal;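 also: z combines 667 nm emission intensity with signal-to-noise across three replicate slides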
Concanavalin-A (Canavalia ensiformis), sequence (P02866 whole entry, looked up): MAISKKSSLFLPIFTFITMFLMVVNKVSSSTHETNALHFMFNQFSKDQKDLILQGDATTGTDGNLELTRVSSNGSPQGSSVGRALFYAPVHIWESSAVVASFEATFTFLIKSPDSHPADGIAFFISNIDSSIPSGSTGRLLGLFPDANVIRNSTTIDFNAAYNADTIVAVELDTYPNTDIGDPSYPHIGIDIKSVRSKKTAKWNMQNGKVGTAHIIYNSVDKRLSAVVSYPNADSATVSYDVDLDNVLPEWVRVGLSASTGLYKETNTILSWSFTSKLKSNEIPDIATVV

Albumin (Bos taurus), sequence (P02769 whole entry, looked up): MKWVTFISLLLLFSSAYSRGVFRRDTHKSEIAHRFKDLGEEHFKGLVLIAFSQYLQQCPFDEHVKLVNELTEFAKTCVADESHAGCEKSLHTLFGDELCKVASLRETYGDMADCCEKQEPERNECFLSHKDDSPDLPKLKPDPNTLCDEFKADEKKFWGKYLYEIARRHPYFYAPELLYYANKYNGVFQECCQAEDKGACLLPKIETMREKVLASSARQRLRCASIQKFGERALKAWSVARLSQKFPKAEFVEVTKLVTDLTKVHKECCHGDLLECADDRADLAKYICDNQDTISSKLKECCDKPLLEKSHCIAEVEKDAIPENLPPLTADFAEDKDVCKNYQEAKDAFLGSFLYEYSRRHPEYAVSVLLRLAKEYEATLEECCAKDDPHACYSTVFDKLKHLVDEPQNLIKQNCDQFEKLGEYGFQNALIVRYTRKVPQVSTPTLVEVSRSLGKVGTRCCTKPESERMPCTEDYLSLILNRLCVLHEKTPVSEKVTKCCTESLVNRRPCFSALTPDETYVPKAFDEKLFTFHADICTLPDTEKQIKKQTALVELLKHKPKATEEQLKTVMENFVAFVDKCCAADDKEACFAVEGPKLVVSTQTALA
Alpha-bungarotoxin (Bungarus multicinctus), sequence (P60615 whole entry, looked up): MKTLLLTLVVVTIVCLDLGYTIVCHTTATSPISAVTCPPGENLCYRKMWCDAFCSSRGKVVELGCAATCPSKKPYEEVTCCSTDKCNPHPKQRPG
Torsin-1A-interacting protein 1 (Homo sapiens), sequence (Q5JTV8 whole entry, looked up): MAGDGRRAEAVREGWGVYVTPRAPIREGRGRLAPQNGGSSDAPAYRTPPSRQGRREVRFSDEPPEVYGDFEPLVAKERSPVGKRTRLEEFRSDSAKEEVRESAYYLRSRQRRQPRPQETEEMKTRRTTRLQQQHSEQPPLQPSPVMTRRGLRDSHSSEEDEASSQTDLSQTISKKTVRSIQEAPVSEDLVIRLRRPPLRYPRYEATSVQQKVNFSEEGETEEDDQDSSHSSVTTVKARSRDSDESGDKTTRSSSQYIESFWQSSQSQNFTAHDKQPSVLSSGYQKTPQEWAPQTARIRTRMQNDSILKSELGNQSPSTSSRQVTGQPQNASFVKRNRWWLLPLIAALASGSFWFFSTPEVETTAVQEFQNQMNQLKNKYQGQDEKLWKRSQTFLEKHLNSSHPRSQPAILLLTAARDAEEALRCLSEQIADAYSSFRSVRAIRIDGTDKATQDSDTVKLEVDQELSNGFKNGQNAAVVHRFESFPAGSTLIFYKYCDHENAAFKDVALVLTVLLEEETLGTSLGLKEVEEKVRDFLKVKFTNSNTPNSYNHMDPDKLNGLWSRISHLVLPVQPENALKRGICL
Left-right determination factor 2 (Homo sapiens), sequence (O00292 whole entry, looked up): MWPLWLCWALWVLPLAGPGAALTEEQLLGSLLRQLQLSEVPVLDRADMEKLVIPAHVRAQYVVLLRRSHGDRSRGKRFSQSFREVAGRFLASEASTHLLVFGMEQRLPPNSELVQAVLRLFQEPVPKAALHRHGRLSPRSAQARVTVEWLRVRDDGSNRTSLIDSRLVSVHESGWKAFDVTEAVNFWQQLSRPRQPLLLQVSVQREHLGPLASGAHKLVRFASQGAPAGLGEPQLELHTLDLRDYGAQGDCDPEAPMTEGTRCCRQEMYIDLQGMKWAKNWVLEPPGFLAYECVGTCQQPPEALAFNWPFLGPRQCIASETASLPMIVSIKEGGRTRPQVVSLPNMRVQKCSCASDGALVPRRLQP

Structure (SMILES)	composite z-score [1]	z-score [2]	composite z-score [3]	composite z-score [4]	composite z-score [5]	composite z-score [6]	composite z-score [7]	composite z-score [8]	composite z-score [9]	composite z-score [10]	composite z-score [11]	composite Z-score [12]	composite z-score [13]	composite z-score [14]	composite z-score [15]	composite z-score [16]	composite z-score [17]	composite z-score [18]	composite z-score [19]	composite z-score [20]
CC1CC/C=C\[C@H]2OC34C=CCN(C(C)(C)C)C(=O)[C@H]3N(CCCO)C(=O)[C@@H]4C2C(=O)O1 (stereo not given in full)	-0.0793	-0.751	-0.19	-0.128	0.588	-0.105	0.0278	0.0215	1.42	-1.18	-1.53	0.398 (inactive)	-0.155	-0.164	0.916	0.386	0.71	-0.307	-0.286	-0.532
C=CCOC(=O)[C@@H]1[C@H]2C(=O)O[C@H](c3ccccc3)[C@H](c3ccccc3)N2[C@H](c2ccc(OCCOC(=O)[C@H]3C[C@H]4C(=O)NCC(=O)N4[C@H]3c3cccc(OCCO)c3)cc2)[C@@]12C(=O)Nc1ccc(I)cc12	0.534	-0.582	0.553	1.33	0.0237	-0.0327	0.147	-0.381	1.61	1.39	-0.735	0.614 (inactive)	-0.006	-0.06	0.636	1.96	0.397	1.3	1.02	1.19
O=C1N(Cc2ccccc2)c2ccccc2C[C@@]12COC(c1ccc(OCCCO)cc1)=N2	1.24	-1.08	-0.56	0.993	0.749	0.02	0.0018	1.39	1.58	0.802	0.809	-0.267 (inactive)	0.251	-0.0595	0.471	2.51	0.756	1.15	-0.366	0.582
O=C(O)[C@H](Cc1ccccc1)n1cc(C2(O)CCCCC2)nn1	0.792	-0.96	0.678	-0.259	-0.691	-0.263	0.527	-0.0899	0.281	0.0396	0.568	0.217 (inactive)	0.0191	-0.147	0.54	1.46	0.0496	1.01	-0.0151	0.463
C=CC[C@@]1(C(=O)OC)N=C(c2ccc(OCCCO)cc2)O[C@@H]1c1ccccc1N=[N+]=[N-]	1.48	-0.992	0.684	0.17	-0.483	0.0433	0.313	0.604	1.66	1.43	-1.11	0.721 (inactive)	0.477	0.12	0.475	2.76	0.568	1.29	1.33	0.896
CCC(CC)C(O)C1C=CC2C(=O)N(c3ccccc3)C(=O)C2N1Nc1ccccc1F (stereo not given)	1.2	-0.171	-0.527	0.189	0.25	0.612	-0.214	0.53	0.447	1.39	0.86	0.204 (inactive)	0.188	0.001	0.604	1.83	0.261	0.865	0.118	0.949
CCCCC(O)C1C=CC2C(=O)N(c3ccccc3)C(=O)C2N1Nc1ccc(C#N)cc1 (stereo not given)	1.02	-0.115	0.123	1.06	0.929	-0.0125	0.337	1.19	0.385	1.01	0.859	0.22 (inactive)	0.426	0.349	0.721	2.68	1.23	1.17	-0.0433	0.778
CCCN1C(=O)[C@@]2(c3ccc([N+](=O)[O-])cc3)CC(=O)N(CC34CC5CC(CC(C5)C3)C4)[C@@H]2c2ccc(CO)cc21	0.0595	-0.767	-0.242	-0.0921	-0.647	-0.0203	-0.0519	-0.873	-0.38	-0.0061	0.391	-0.316 (inactive)	0.056	-0.199	0.302	0.634	-0.193	-0.83	-0.229	0.0674
COC(=O)[C@@]1(Cc2ccccc2)[C@H]2c3cc(C(=O)N(C)C)n(CCSC(=N)N)c3C[C@H]2CN1C(=O)c1ccccc1	-0.98	-0.588	-0.76	0.96	0.0575	-0.0006	-0.138	1.39	3.21	-0.351	-0.107	1.22 (inactive)	0.0159	0.0591	0.877	0.778	1.63	-1.71	-0.721	-1.36
COc1ccc(C(=O)Nc2cccc(CN3C(=O)[C@]4(O[C@H](CC(=O)N5Cc6ccccc6C[C@H]5CO)[C@@H]([Si](C)(C)c5ccc(OC)cc5)[C@@H]4C)c4ccccc43)c2)cc1	1.23	-3.44	1.05	0.219	-0.763	0.0194	0.0639	0.0811	0.711	1.12	-0.513	-0.222 (inactive)	0.0243	-0.154	0.288	0.458	0.557	1.29	1.38	0.858
O=C1O[C@H](Cc2ccccc2)[C@@H]2[C@H]3C=CCCC=C3CN2[C@H]1Cc1ccc(O)cc1	-1.94	-1.7	-0.543	-0.342	-0.593	-0.0991	0.207	0.0222	-0.0081	-0.224	-0.314	-0.263 (inactive)	0.0208	-0.122	0.746	-0.265	-0.256	-1.09	-0.278	-0.211
C=C(CCCC)/C(=C/C[C@@H](OC(C)=O)c1ccc(CO)o1)c1cnc2ccccc2c1	1.42	-0.756	0.735	0.626	-0.764	-0.0704	0.147	-0.0719	1.69	1.15	0.333	-0.117 (inactive)	0.185	-0.0684	0.476	1.45	1.17	1.3	1.03	0.875
C[C@@H]1ON(c2ccccc2)[C@H](c2ccccc2)[C@H]1C(=O)O	-0.429	0.387	0.25	0.0717	-0.124	0.0377	-0.2	0.618	0.109	0.167	-0.189	-0.107 (inactive)	-0.0971	-0.0846	0.685	-0.0056	0.361	0.0005	0.204	-0.0755
C=CCC(OC(C)=O)[C@@H]1[C@@H](N(Cc2cc3ccccc3o2)C(=O)Cc2ccc(OC)cc2)c2cc(OCCCO)ccc2N1C(=O)c1ccc2ccccc2n1 (stereo not given in full)	-0.329	-0.814	0.0809	-0.154	-0.292	0.0573	-0.0362	-0.0381	0.461	1.08	0.277	-0.0847 (inactive)	0.0642	-0.0303	-0.0176	0.361	-0.156	-0.11	0.498	0.0557
CC(C)=C1C(=O)C(c2ccccc2)=C2CN3C(=O)N(CCc4ccccc4)C(=O)[C@]3(C)[C@H]21	0.186	-0.44	-0.245	1.16	0.0844	0.0825	0.748	0.794	0.149	0.196	0.826	0.432 (inactive)	0.0162	0.166	0.373	1.23	-0.414	0.141	-0.686	0.809
C[C@@H]1NC(=O)C([C@@H](C)OCc2ccccc2)NC(=O)[C@@]23C(=O)N[C@@H](Cc4ccccc4)C2[C@H](C)[C@@]2(C)O[C@H]2C3/C=C/C/C=C\CNC1=O (stereo not given in full)	-0.663	-0.914	-0.238	-1.17	-1.85	-0.172	0.299	-0.423	-0.215	-0.0334	-1.17	2.08 (inactive)	-0.222	-0.125	0.61	-0.13	0.0711	-0.503	0.209	-0.928
Cc1ccc(S[C@]2(C(=O)NC(C)C)CC(=O)N(C3CCCCC3)[C@@H]2c2ccc(CO)cc2I)cc1	1.44	-2.93	-0.0068	0.679	-0.558	-0.0721	-0.0035	0.313	0.208	1.52	0.529	0.339 (inactive)	0.0488	-0.0727	0.645	2.6	0.487	1.28	-0.325	1.11
CC(C)C[C@H]1NC(=O)C([C@@H](C)OCc2ccccc2)NC(=O)[C@@]23C(=O)N[C@@H](Cc4ccccc4)C2[C@H](C)[C@@]2(C)O[C@H]2C3/C=C/C/C=C\CNC1=O (stereo not given in full)	0.566	-2.23	0.905	0.216	-0.389	-0.118	-0.0553	0.746	0.174	0.888	0.616	0.0578 (inactive)	0.2	-0.0148	0.412	1.51	0.653	1.3	0.736	0.234
O=C1O[C@H](c2ccccc2)[C@H](c2ccccc2)N2[C@H]1[C@@H](C(=O)N1CCN(c3ncccn3)CC1)[C@]1(C(=O)Nc3ccc(C#CCCO)cc31)[C@H]2c1ccc(O)cc1	1.08	-1.38	-0.379	0.562	0.323	0.0215	0.0684	-0.0927	0.516	1.55	0.627	-0.777 (inactive)	0.171	-0.11	0.413	1.88	0.608	0.574	0.0231	1.01
CC(C)(C)OC(=O)CC[C@]1(C(=O)NCC(O)CO)N=C(c2ccc(OCCCO)cc2)O[C@H]1c1ccccc1N=[N+]=[N-] (stereo not given in full)	0.438	1.18	0.0607	1.28	0.434	0.0775	-0.221	1.36	2.06	0.931	1.02	1.33 (inactive)	0.163	0.149	0.719	3.53	1.03	0.723	0.0058	0.715
